Source: the supplement of paper PMC3334620
The full ranking holds about 33,000 sequences; the median of “E-score (-0.5 to 0.5)” is about -0.035, and the highest 2% start at about 0.34. The list comes from a sample in which the highest values are over-represented; it also holds similar and randomly drawn sequences.

biological target: T1, Mot3 (UniProt P54785); assay: PBM E-score (8-mer binding enrichment) (E-score (-0.5 to 0.5)); higher = stronger / more preferred TF binding; conditions: protein concentration: 200 nM; construct: GST-full length
T1 sequence: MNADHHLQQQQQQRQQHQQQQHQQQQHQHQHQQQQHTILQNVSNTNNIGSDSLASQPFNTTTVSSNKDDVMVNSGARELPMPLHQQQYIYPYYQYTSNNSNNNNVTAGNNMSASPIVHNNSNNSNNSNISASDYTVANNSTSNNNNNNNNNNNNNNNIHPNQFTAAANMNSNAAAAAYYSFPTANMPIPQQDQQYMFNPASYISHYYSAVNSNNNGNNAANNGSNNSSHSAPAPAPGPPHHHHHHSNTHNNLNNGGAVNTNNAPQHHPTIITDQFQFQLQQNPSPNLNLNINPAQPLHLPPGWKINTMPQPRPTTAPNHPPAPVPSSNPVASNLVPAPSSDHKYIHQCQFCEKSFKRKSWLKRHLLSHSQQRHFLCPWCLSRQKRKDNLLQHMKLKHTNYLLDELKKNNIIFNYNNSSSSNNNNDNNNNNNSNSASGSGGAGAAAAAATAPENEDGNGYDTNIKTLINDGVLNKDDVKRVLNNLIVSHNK
Procedure: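 Universal 'all 10-mer' protein binding microarrays (Agilent AMADID 015681) probed with GST-tagged S. cerevisiae TFs (full-length or DBD) made by in vitro transcription/translation (PURExpress), about 100-200 nM. Bound TF was detected with fluorescent anti-GST. Each ungapped 8-mer (which stands for itself and its reverse complement) is scored by the PBM enrichment score (E-score), a modified Wilcoxon-Mann-Whitney statistic from -0.5 to +0.5, computed with the Universal PBM Analysis Suite. Scale: above 0.35 generally sequence-specific binding.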

Row | Sequence | PBM E-score
1 | ACATGTTA | 0.397
2 | ACAGGTAC | 0.423
3 | ATTTGTAA | 0.244
4 | AACCTGAG | -0.0479
5 | GCACAGCA | 0.144
6 | AGTACACG | 0.357
7 | AACTAGAT | 0.138
8 | GTGATAGA | -0.0161
9 | CGATTACG | 0.123
10 | GCACAACA | 0.35
11 | ACGTGTAT | 0.356
12 | ACTGTAAT | 0.169
13 | CCTTAAGC | 0.0192
14 | CATAGGCC | 0.135
15 | CTTAGAAA | 0.11
16 | GTCTGTAA | 0.149
17 | AGTGCCGG | 0.0259
18 | AGGGGTGG | -0.248
19 | GTTTTACA | 0.371
20 | ATACATCA | 0.16
21 | CCTAGGCG | -0.157
22 | AGCTGATC | -0.17
23 | CGTGTCAG | 0.223
24 | AGCGTTTC | 0.127
25 | ACTCCAAG | -0.0115

Row | Sequence | PBM E-score
26 | ATCAGGCG | 0.0225
27 | AACTTGCC | 0.204
28 | ATGCGGCA | -0.115
29 | CGGGCAAC | -0.129
30 | GTGCCCAA | 0.392
31 | AGTATGTA | 0.289
32 | ATTGCCGA | -0.0541
33 | AGAAACGA | 0.0178
34 | GACTGTGA | -0.0263
35 | GATTGTCC | -0.0522
36 | AAAGCCGG | -0.133
37 | TTAGCTAA | -0.0988
38 | AGGTGTGC | 0.0416
39 | ATGCAGGG | -0.153
40 | AAACGTGG | -0.0479
41 | AGTGTACA | 0.273
42 | AACTCTCT | -0.19
43 | AGGCAAGG | 0.483
44 | ATCAACAT | 0.339
45 | ACCTCATG | -0.175
46 | CTTACATC | 0.163
47 | AGGAAGCG | -0.0464
48 | AGGCAAAA | 0.467
49 | ATTAACAC | 0.384
50 | CGAAGGTC | -0.313

Row | Sequence | PBM E-score
51 | TGGCAACA | 0.118
52 | CCCGAAGG | -0.0155
53 | AGGAGGCA | 0.382
54 | TAAACATA | 0.284
55 | TATCTTAA | 0.153
56 | CCCAGGAG | -0.207
57 | CCAAGGCC | -0.14
58 | GGTGTTAA | 0.28
59 | AAGGCAGG | 0.231
60 | AATACGCT | 0.188
61 | ATGTAAAG | 0.411
62 | ACAACACA | 0.337
63 | GGAGGAAC | 0.272
64 | AAAGTAGC | -0.0505
65 | ACCTTGTA | 0.338
66 | CTCGAGCA | -0.0333
67 | CAGGTACA | 0.406
68 | TACACACA | 0.385
69 | GAAGGCGA | -0.0248
70 | TGAGGAAA | 0.0921
71 | ATACACAA | 0.324
72 | ATGTACAG | 0.247
73 | CGCGTGTA | 0.375
74 | AGGTCGAA | 0.00993
75 | TGGGCACA | 0.356

Row | Sequence | PBM E-score
76 | CCGGAAAG | -0.215
77 | ACCGGTAT | -0.135
78 | CATGTTGC | 0.297
79 | GCTCGGAC | -0.172
80 | CCAACTAA | 0.0699
81 | AAATGGGG | -0.133
82 | CCTGCAGG | 0.413
83 | AACACACA | 0.34
84 | ACGTAATG | 0.348
85 | GACTACCA | -0.0944
86 | GGGTAAAC | -0.0508
87 | AACATTGT | 0.257
88 | AGTACCTA | 0.342
89 | GCCAGGCA | 0.436
90 | GACCAATC | -0.039
91 | GACAGAAA | 0.0469
92 | AACATAGA | 0.2
93 | TAAAGGAA | 0.383
94 | AGGTACCA | 0.361
95 | AAATACAC | 0.37
96 | GTAGGAAA | 0.429
97 | CTGAACAG | -0.0714
98 | TCATGTCA | 0.283
99 | TAAAGTCA | 0.0168
100 | CAATGGAC | -0.189

Row | Sequence | PBM E-score
101 | CTTTTCGA | -0.07
102 | CTGTATAA | 0.0988
103 | GTAGAAGA | -0.00994
104 | CGACTTGC | -0.263
105 | CAAGGCTC | 0.0281
106 | CAGAACCC | -0.0803
107 | ACGGCCTA | -0.0205
108 | CATTTACC | 0.158
109 | CGCAGGAA | 0.356
110 | AAACGTGA | 0.178
111 | AATGTAAG | 0.201
112 | AGCCTAAA | 0.178
113 | GTAGGATA | 0.185
114 | ACCGAGAC | 0.0166
115 | ACAACGTG | 0.114
116 | ACACTGAC | 0.196
117 | CCTCTGAC | -0.145
118 | TGCAGGCA | 0.484
119 | AATCAGGT | 0.153
120 | GACTGCTA | -0.251
121 | GAAGCTTC | -0.191
122 | AGGCACAC | 0.487
123 | CGGCATTC | -0.249
124 | ATACATCC | 0.201
125 | CAAAGGAC | -0.189

Row | Sequence | PBM E-score
126 | GGAGAAAA | -0.133
127 | CGTGTAAC | 0.351
128 | GTGCCCCA | -0.248
129 | CTCTACCA | -0.192
130 | ACACCCCG | -0.336
131 | CAACTGAA | 0.0709
132 | GTTGTTAA | 0.275
133 | CCTATTAC | 0.344
134 | AAACCGAA | -0.0393
135 | ACAACATA | 0.307
136 | ACACAGGA | 0.295
137 | CACCCTTC | -0.121
138 | TACACCGA | 0.0164
139 | ATGTAAGG | 0.298
140 | AGGAAGCC | -0.161
141 | CCGTTTCA | -0.123
142 | GGACCGTA | -0.201
143 | CTCTCTGC | -0.112
144 | TAAAAGGA | 0.189
145 | CAATTACA | 0.378
146 | CCTTGTAG | 0.311
147 | GTGCCTTA | 0.49
148 | GAGGAACA | 0.176
149 | GGGGCACA | -0.202
150 | CCAGCTTC | -0.187

Row | Sequence | PBM E-score
151 | TCATAACA | 0.255
152 | AACAGGCA | 0.484
153 | ACCTAGCA | 0.0477
154 | GACATGGA | 0.167
155 | AGTGTCAA | -0.0255
156 | AAAAGGTC | -0.161
157 | GACATGAA | 0.274
158 | TGCAGGAA | 0.443
159 | GACATGTA | 0.355
160 | ACAAGGCG | 0.109
161 | CAGGCAGG | 0.306
162 | GGTGCCTA | 0.492
163 | AGCGTAAA | 0.12
164 | TAATGTCA | 0.139
165 | CTTCCTGA | -0.0128
166 | AAGGGCAA | 0.127
167 | CGTGTTAG | 0.354
168 | CTGCCTAA | 0.258
169 | AACCTGGG | 0.0477
170 | AAGTAAAG | 0.131
171 | AAATGTTA | 0.288
172 | CAGCGTAC | -0.0299
173 | CGCACATA | -0.146
